The text below walks through data of the supplement of paper PMC10681739.
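Wherever RUNX1 binding intensity (PBM fluorescence), RUNX1 alone is given: Full-length recombinant human RUNX1 bound to double-stranded 36-bp genomic probes on a high-density microarray, scored as Alexa488 fluorescence per spot via anti-RUNX1 antibody, median of four replicate spots.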

Chain of RUNX1 (Q01196 whole entry): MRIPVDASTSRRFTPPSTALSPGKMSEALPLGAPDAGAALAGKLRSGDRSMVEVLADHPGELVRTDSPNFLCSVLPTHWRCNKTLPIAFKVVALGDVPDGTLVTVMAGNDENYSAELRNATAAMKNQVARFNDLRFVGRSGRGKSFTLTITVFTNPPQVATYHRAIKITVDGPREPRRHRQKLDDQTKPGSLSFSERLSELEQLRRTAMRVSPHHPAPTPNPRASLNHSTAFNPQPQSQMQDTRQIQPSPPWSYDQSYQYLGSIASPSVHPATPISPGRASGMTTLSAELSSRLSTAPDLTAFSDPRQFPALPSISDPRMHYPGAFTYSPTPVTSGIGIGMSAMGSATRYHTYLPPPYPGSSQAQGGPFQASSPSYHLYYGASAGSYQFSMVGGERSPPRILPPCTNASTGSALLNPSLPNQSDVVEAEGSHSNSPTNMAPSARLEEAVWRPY

One experiment addresses T1, ETS1 (UniProt P14921).
T1 sequence: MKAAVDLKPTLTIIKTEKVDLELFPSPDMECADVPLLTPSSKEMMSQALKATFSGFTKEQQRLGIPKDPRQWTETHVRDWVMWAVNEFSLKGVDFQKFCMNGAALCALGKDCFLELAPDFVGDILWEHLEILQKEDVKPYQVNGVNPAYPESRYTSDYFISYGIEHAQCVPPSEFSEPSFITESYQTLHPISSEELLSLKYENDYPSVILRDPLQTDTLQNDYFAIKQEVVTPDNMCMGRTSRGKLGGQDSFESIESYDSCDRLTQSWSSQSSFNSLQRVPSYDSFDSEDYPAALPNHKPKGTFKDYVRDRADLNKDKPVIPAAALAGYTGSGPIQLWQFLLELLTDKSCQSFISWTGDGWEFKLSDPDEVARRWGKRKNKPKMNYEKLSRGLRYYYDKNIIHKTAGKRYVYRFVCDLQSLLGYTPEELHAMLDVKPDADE
The experiment is described as follows: ETS1 binding intensity (PBM fluorescence), ETS1 alone (arbitrary fluorescence units); higher = stronger binding. Conditions: ETS1 concentration 1 nM; RUNX1 concentration 0 nM.
Take TTACTGCCGGAACTTGGGACCTTTGTAACCACGTCT: the ETS1 binding intensity is 524.

On to ATGTCCCCAGGAGGATGTGGTGTGTCCACAGGAGGA, for which the ETS1 binding intensity stood at 759.

The sequence TCGGAGACGGCGAAAGGAAACCGCAAGGAGGCCACC gave an ETS1 binding intensity of 642.

CCCTCAGCGGAAGTGGAAGCTGTGGTTTCCAAAGGC came in with an ETS1 binding intensity of 4750.

Sequence ACTGCACGGCTGGGAGGATGTGGTCACACACGCCAC gave an ETS1 binding intensity of 1380.

As to AGTGGCAGTGCAGGAAGTGGTTTGTCTGGTACAATC, the ETS1 binding intensity turned out to be 3750.

Take CGACAGAGGACACTTCCTTTTGCGGGTGGCGGCGAA: the ETS1 binding intensity was found to be 550.

The sequence GCCGTCACTTCCGTCATTCAAACCGCCCGCCAATGG yielded an ETS1 binding intensity of 823.

For the sequence TGGCTGTCACTTCCTGTCCCACTGTGGTTCCTGGGA, the ETS1 binding intensity is 4940.

In turn, GAGCAGGAAGCACCCCCAGCACAGGCCTGCGGTGAG had an ETS1 binding intensity of 438.

In the case of GACATATCCTGCATTCTCAGAAAAACCACAGGCTAG, the ETS1 binding intensity came out at 391.

The sequence GCTGATAAAACAGGATGTGGTAAAGAAGCCGGCCAA had an ETS1 binding intensity of 5160.

The sequence CTTGCCACACTTCCTCTTGTTTTGAACCACTATATT showed an ETS1 binding intensity of 724.

On to CCTCGGTTCGGAAACGGCGAAAGCAAACCGCAAGGA, for which the ETS1 binding intensity worked out at 478.

Regarding CTGCTGACCAAAACAGGATGTGGTCTACACAAAGTG, the ETS1 binding intensity is 10300.

As to CCCAATTTCCTTTGCTCTGCTGTCTGCCAACCGCAA, the ETS1 binding intensity turned out to be 418.

The sequence CACCCATAGCACCCCGGAAACCACCTCCACCACCTG registered an ETS1 binding intensity of 1890.

Regarding AGATGCAGAACAGGAAGTGGTTTAGAAAGCCACTCT, the ETS1 binding intensity was 8980.

In turn, TCAATAAGACAGGATGTTCTCCAACCGCATTAAGCT had an ETS1 binding intensity of 3270.

GCAGCATTTCCTGACTTCTTCGCCCCTGTGGTTGCA came in with an ETS1 binding intensity of 440.

With AGTACGATGGGAGGAAGTGGTTTGTAAGAGGAGGAC, the ETS1 binding intensity is 1740.

In turn, ACCTCATCCTGCTGTTCTTGTGTGTGGTTGAGCAGT came in with an ETS1 binding intensity of 453.

As to GCAGAGAGATTGGCCGGATGCGGTGGCTCACGCCTT, the ETS1 binding intensity was 4850.

Sequence CTGGGGATGTGTGACACTCAGAGAAACCACAAGGTG had an ETS1 binding intensity of 495.

Take AGCAGCTGCCAGAGGAAGTCTGCGGTCGGAACAGGC: the ETS1 binding intensity was found to be 1260.

AACTAGAGCGTCATTTCCTGTGGGTACAAGTCCAGT showed an ETS1 binding intensity of 1640.

ACACAGGAAGGACGCACGCTCCCGCCCCAACCACAT: the ETS1 binding intensity worked out at 690.

Consider GTGGGAGCGGAAGCCTGAGCGGCCTGCGGCCTCCGG, for which the ETS1 binding intensity is 863.

On to TTTGTGCCCCAACTTCCTCTGTGGCTTTTGGGTGGG, for which the ETS1 binding intensity worked out at 650.

For the sequence CTCCTTCCTGATCGGGCAGGAACTAACCACAGGAGG, the ETS1 binding intensity is 1060.

For GTGCAGGGCCCGGAAGCTCAGTGTGGTTAAAGACAT, the ETS1 binding intensity was determined as 2010.

The sequence GGGATCTACTTCCTCTCTCGGCCGCGGCCGCAGCAC had an ETS1 binding intensity of 790.

As to CAGGCACACATCCGGGAGCGGCCTGCGCCGCAAGGC, the ETS1 binding intensity amounted to 608.

In turn, GTTCTCAGCTTCCTGTTCACAGAGAAACCTCAGACA had an ETS1 binding intensity of 1370.

TGCAATCAGGAAGCCTGCCCCTCTAGAACCACAAAA showed an ETS1 binding intensity of 540.

GGCTTCCTGCCCAACTACCAAGAAAAAGCCACAAAG displayed an ETS1 binding intensity of 453.

The sequence GAGTTCCGCCTCGCCGTTTGTCCCTTGCGGTACCCG came in with an ETS1 binding intensity of 351.

Sequence CTAGCTGTGGACAGGAAACGAGTGGTTTTTGTGATC gave an ETS1 binding intensity of 5270.

For TTGACTCGGGAATGTCCGGTCGTGGTAAGCAGGGTG, the ETS1 binding intensity stood at 770.

As to AGGGTTACAATTTCCGTAAACCACAGAAGCAGCAGA, the ETS1 binding intensity worked out at 550.

A further experiment concerns the target RUNX1 (UniProt Q01196). The experiment can be described thus: RUNX1 binding intensity (PBM fluorescence), RUNX1 alone (arbitrary fluorescence units); higher = stronger binding. Conditions: RUNX1 concentration 2 nM; ETS1 concentration 0 nM. The procedure: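 Cooperative gcPBM on 36-bp genomic probes with neighbouring ETS1 and RUNX1 sites. Recombinant human RUNX1 (2 nM) was incubated alone or with ETS1 (25 nM) and detected with anti-RUNX1 antibody plus Alexa488 secondary. Values are medians over 4 replicate spots; the RUNX1+ETS1 data were normalised to the RUNX1-only data. The probes sit in constant array flanks that are not printed.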
With TTACTGCCGGAACTTGGGACCTTTGTAACCACGTCT, the RUNX1 binding intensity is 768.

ATGTCCCCAGGAGGATGTGGTGTGTCCACAGGAGGA returned an RUNX1 binding intensity of 742.

In the case of TCGGAGACGGCGAAAGGAAACCGCAAGGAGGCCACC, the RUNX1 binding intensity stood at 4180.

CCCTCAGCGGAAGTGGAAGCTGTGGTTTCCAAAGGC: the RUNX1 binding intensity was determined as 916.

Consider ACTGCACGGCTGGGAGGATGTGGTCACACACGCCAC, for which the RUNX1 binding intensity came out at 869.

Regarding AGTGGCAGTGCAGGAAGTGGTTTGTCTGGTACAATC, the RUNX1 binding intensity turned out to be 788.

The sequence CGACAGAGGACACTTCCTTTTGCGGGTGGCGGCGAA yielded an RUNX1 binding intensity of 697.

As for GCCGTCACTTCCGTCATTCAAACCGCCCGCCAATGG, the RUNX1 binding intensity came out at 1050.

With TGGCTGTCACTTCCTGTCCCACTGTGGTTCCTGGGA, the RUNX1 binding intensity worked out at 763.

The sequence GAGCAGGAAGCACCCCCAGCACAGGCCTGCGGTGAG had an RUNX1 binding intensity of 741.

In turn, GACATATCCTGCATTCTCAGAAAAACCACAGGCTAG returned an RUNX1 binding intensity of 1290.

Turning to GCTGATAAAACAGGATGTGGTAAAGAAGCCGGCCAA, the RUNX1 binding intensity was 817.

Consider CTTGCCACACTTCCTCTTGTTTTGAACCACTATATT, for which the RUNX1 binding intensity turned out to be 2620.

CCTCGGTTCGGAAACGGCGAAAGCAAACCGCAAGGA had an RUNX1 binding intensity of 2260.

CTGCTGACCAAAACAGGATGTGGTCTACACAAAGTG: the RUNX1 binding intensity was 800.

The sequence CCCAATTTCCTTTGCTCTGCTGTCTGCCAACCGCAA registered an RUNX1 binding intensity of 2740.

In the case of CACCCATAGCACCCCGGAAACCACCTCCACCACCTG, the RUNX1 binding intensity came to 1390.

AGATGCAGAACAGGAAGTGGTTTAGAAAGCCACTCT came in with an RUNX1 binding intensity of 827.

The sequence TCAATAAGACAGGATGTTCTCCAACCGCATTAAGCT returned an RUNX1 binding intensity of 854.

GCAGCATTTCCTGACTTCTTCGCCCCTGTGGTTGCA: the RUNX1 binding intensity came out at 850.

Consider AGTACGATGGGAGGAAGTGGTTTGTAAGAGGAGGAC, for which the RUNX1 binding intensity worked out at 640.

ACCTCATCCTGCTGTTCTTGTGTGTGGTTGAGCAGT showed an RUNX1 binding intensity of 944.

In turn, GCAGAGAGATTGGCCGGATGCGGTGGCTCACGCCTT had an RUNX1 binding intensity of 683.

For the sequence CTGGGGATGTGTGACACTCAGAGAAACCACAAGGTG, the RUNX1 binding intensity was determined as 1010.

Take AGCAGCTGCCAGAGGAAGTCTGCGGTCGGAACAGGC: the RUNX1 binding intensity is 1410.

Sequence AACTAGAGCGTCATTTCCTGTGGGTACAAGTCCAGT had an RUNX1 binding intensity of 842.

ACACAGGAAGGACGCACGCTCCCGCCCCAACCACAT: the RUNX1 binding intensity is 901.

The sequence GTGGGAGCGGAAGCCTGAGCGGCCTGCGGCCTCCGG displayed an RUNX1 binding intensity of 692.

TTTGTGCCCCAACTTCCTCTGTGGCTTTTGGGTGGG returned an RUNX1 binding intensity of 898.

Consider CTCCTTCCTGATCGGGCAGGAACTAACCACAGGAGG, for which the RUNX1 binding intensity worked out at 825.

As to GTGCAGGGCCCGGAAGCTCAGTGTGGTTAAAGACAT, the RUNX1 binding intensity was 805.

Sequence GGGATCTACTTCCTCTCTCGGCCGCGGCCGCAGCAC had an RUNX1 binding intensity of 792.

As to CAGGCACACATCCGGGAGCGGCCTGCGCCGCAAGGC, the RUNX1 binding intensity worked out at 773.

For GTTCTCAGCTTCCTGTTCACAGAGAAACCTCAGACA, the RUNX1 binding intensity was 946.

As to TGCAATCAGGAAGCCTGCCCCTCTAGAACCACAAAA, the RUNX1 binding intensity is 882.

GGCTTCCTGCCCAACTACCAAGAAAAAGCCACAAAG displayed an RUNX1 binding intensity of 1100.

In turn, GAGTTCCGCCTCGCCGTTTGTCCCTTGCGGTACCCG came in with an RUNX1 binding intensity of 890.

For CTAGCTGTGGACAGGAAACGAGTGGTTTTTGTGATC, the RUNX1 binding intensity was 740.

The sequence TTGACTCGGGAATGTCCGGTCGTGGTAAGCAGGGTG returned an RUNX1 binding intensity of 683.

Consider AGGGTTACAATTTCCGTAAACCACAGAAGCAGCAGA, for which the RUNX1 binding intensity came out at 1450.
